# aGlu spleen mod = inhibits or activates alpha-glucosidase in human spleen homogenate; human spleen homogenate, 4-MU-alpha-glucoside fluorescence; P10253; AID 2112; 0.006% of 240,000 active; Potency, µM (series often up to 79.9 µM), for the others: at the top dose activity change, negative = inhibition, hits mostly inhibitors;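 further: potency means the concentration at half of the fitted maximal effect; 0% = enzyme with vehicle and -100% = no enzyme basal signal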
#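 Enzyme source: human spleen homogenate, 1 ug/well. Buffer 50 mM citric acid/K phosphate pH 5.0, 0.01% Tween-20. 4-MU-alpha-glucoside 1 mM; 37 C x 40 min; NaOH/glycine stop; fluorescence.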
# GLA spleen mod = alpha-galactosidase A (human) modulation; human spleen homogenate, 4MU-alpha-Gal fluorescence, 40 min; Potency, µM (top dose mostly 80 µM), for the others: top-dose activity change, negative = inhibition, actives largely listed as inhibitors; 0.008% of 240,000 active; AID 2107;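 further: potency means the concentration at half of the fitted maximal effect; 0% = enzyme with vehicle and -100% = no enzyme basal signal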
#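 Inhibition or activation of alpha-galactosidase in human spleen homogenate is scored by 4-MU fluorescence after 40 min at 37C, pH 5.0, with 1 mM substrate. AC50s come from concentration-response fitted to the Hill equation.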
# GAA inh = blocks human lysosomal alpha-glucosidase | P10253 | purified human GAA, 4-MU-alpha-glucoside fluorescence | Potency, µM (highest dose often 76.9 µM), without a hit: at the highest dose activity change, negative = inhibition, actives largely listed as inhibitors | 0.005% of 200,000 active;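 further: potency means the concentration at half of the fitted maximal effect; plate controls were uninhibited enzyme wells for no effect and no-enzyme background for full effect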
#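 Fluorescence at Ex 365/Em 440 nm from 4-methylumbelliferone reported enzyme activity after 20 min at room temperature. Reactions used 4 nM enzyme and 400 uM substrate at pH 5.0; curves fitted with the Hill equation.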
# N370S GC = N370S glucocerebrosidase modulation, Gaucher chaperone candidate; P04062; N370S GC spleen homogenate, 4MU-glucoside fluorescence; Potency, µM (top dose mostly 59.4 µM), without a hit: top-dose activity change, negative = inhibition, usual class: inhibitors; 0.092% of 330,000 active;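 further: potency means the concentration at half of the fitted maximal effect; 0% = full enzyme activity and -100% = no enzyme basal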
# GAA glycogen mod = alters human alpha-glucosidase cleavage of glycogen | P10253 | recombinant GAA, glycogen substrate, Amplex Red glucose oxidase fluorescence | Potency, µM (titrated, usually from 76.4 µM), for inactives: at the highest dose activity change, negative = inhibition, usual class: inhibitors | 0.38% of 300,000 active | AID 2100;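 further: potency means the concentration at half of the fitted maximal effect; 0% = full enzyme reaction and -100% = no-enzyme basal signal; the screen sought inhibitors and activators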
#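 qHTS, 1536-well; enzyme 4 nM final; cpd up to 77 uM; substrate bovine liver glycogen 30 ug; 50 mM citrate/phosphate pH 5.0, 0.01% Tween-20; 37 C, 40 min; Amplex Red detection 45 min RT; Hill fit → AC50.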
# GLA inh pH 4.5 = blocks human alpha-galactosidase A at pH 4.5. P06280. activity change, negative = inhibition, % at 105 µM. AID 1467. purified enzyme, 4-MU-alpha-Gal fluorescence, pH 4.5. 230,000 tested, under 10 active;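 further: 0% = full activity with enzyme and -100% = basal without enzyme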
# Target sequence (P06280 whole entry, looked up): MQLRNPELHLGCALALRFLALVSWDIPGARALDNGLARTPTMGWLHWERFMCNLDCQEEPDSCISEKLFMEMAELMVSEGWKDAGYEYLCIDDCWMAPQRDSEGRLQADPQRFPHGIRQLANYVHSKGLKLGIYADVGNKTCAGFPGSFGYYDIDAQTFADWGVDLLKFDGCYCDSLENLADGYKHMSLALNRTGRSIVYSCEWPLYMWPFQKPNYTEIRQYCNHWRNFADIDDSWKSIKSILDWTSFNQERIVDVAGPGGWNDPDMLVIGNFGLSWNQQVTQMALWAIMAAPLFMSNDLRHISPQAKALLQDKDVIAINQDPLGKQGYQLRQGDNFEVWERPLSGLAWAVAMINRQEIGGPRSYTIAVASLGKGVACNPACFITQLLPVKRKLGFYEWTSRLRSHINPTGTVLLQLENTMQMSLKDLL
# * marks the source's active call; other numbers are inactive results; u = inconclusive; x = not tested or not shown; [ ] = another dose, or the depositor's remark. Compounds with a hit are over-represented: about 0.43% of the library has one in this group of screens. The call rests on the fitted dose curve; in most records, active means well fitted curve in the direction sought with a large enough effect; inconclusive means small, poorly fitted or top-dose-only effect, or another doubt; inactive means no such curve, though single readings can be large; an effect the other way counts as inactive or inconclusive.
SMILES,aGlu spleen mod,GLA spleen mod,GAA inh,N370S GC,GAA glycogen mod,GLA inh pH 4.5
CC(=O)/C(=N/Nc1ccccc1C)N1CCOCC1,-3%,9%,-4%,-1%,13µM*,-27
CCC(C)C(N)C(=O)NC(CC(N)=O)C(=O)NC(CC(C)C)C(=O)NC(CCCCN)C(=O)NC(C)C(=O)NC(CC(C)C)C(=O)NC(C)C(=O)NC(C)C(=O)NC(CC(C)C)C(=O)NC(C)C(=O)NC(CCCCN)C(=O)NC(CCCCN)C(=O)NC(C(=O)NC(CC(C)C)C(N)=O)C(C)CC (centres undefined),-1%,1%,x,-4%,x,x
Cc1nc(Nc2ccc(S(N)(=O)=O)cc2)sc1-c1ccccc1,x,x,x,1%,6%,x
COc1cccc(NC(=S)N(CCCN2CCOCC2)Cc2cn(C)c3ccccc23)c1,-5%,-8%,-4%,2.8µM*,4%,-2
O=C(c1ccc2c(c1)N(Cc1ccccc1F)C(=O)c1ccccc1S2=O)N1CCC(Cc2ccccc2)CC1 (centres undefined),x,x,x,x,5%[76.3 µM],x
CCc1ccccc1NC(=O)C1=C(C)C(=O)OC12CCCCCC2,x,x,x,x,10%[76.3 µM],x
COc1ccc(-n2nc(C(=O)Nc3ccc(C(C)=O)cc3)nc2-c2ccccc2)cc1,x,x,x,x,7%[76.3 µM],x
COc1cc(/C=N/n2c(-c3ccccc3)n[nH]c2=S)ccc1O,13%,14%,-3%[15.4 µM],14µM*,u,-13
COc1ccc(NC(=S)N(CCCN2CCOCC2)Cc2cn(C)c3ccccc23)cc1OC,-15%,4%,0%,u,u,-20
O=C(NNC(=S)Nc1ccc(Br)cc1)c1cccnc1,x,x,x,-5%,50µM*,x
Nc1ccccc1Nc1cc(-c2ccccc2)nn1-c1ccccc1,-5%,8%,-11%,-3%,u,-9
Clc1ccc(Cl)c(Cl)c1Cl,0%,9%,x,-5%,x,x
COc1cc(/C=C/c2nc3ccccc3s2)cc(OC)c1O,-11%,-6%,-10%,-10%,18µM*,-13
O=C(Nc1ccccc1)Nc1ccc2ocnc2c1,3%,6%,0%,1%,-13%,-4
Oc1ccccc1Nc1nc(NCc2ccco2)c2ccccc2n1,-11%,3%,x,u,11µM*,-11
CC1CCN(S(=O)(=O)c2ccc3c(c2)c(=O)c(C(=O)NC(C)c2ccccc2)cn3C)CC1 (centres undefined),x,x,x,x,8%[76.3 µM],x
Cc1c(C(=O)NCc2ccccc2)sc2nc3n(c(=O)c12)CCC3,x,x,x,x,-17%[76.3 µM],x
COc1ccc2c(c1)c(/C=N/Nc1nc3ccccc3[nH]1)c(C)n2C,-7%,-5%,u,u,28µM*,-16
CCOC(=O)c1c(C)n(-c2ccc(OC)cc2)c2ccc(O)c(CN(C)C)c12,-4%,-2%,x,4%,-14%,2
O=c1cc(-c2ccc(F)cc2)[nH][nH]1,0%,-2%,-2%,-5%,-4%,8
Cc1cc(=O)[nH]c2ccc(S(=O)(=O)Nc3ccc(O)cc3)cc12,x,x,x,u,7.1µM*,x
O=[N+]([O-])/C(C=Nc1ccccc1O)=C\Nc1ccccc1O,-1%,-8%,x,-13%,3.5µM*,-5
COc1cc(/C=C2\NC(=S)N(C)C2=O)ccc1O,10%,-4%,u,-19%,10µM*,u
Nc1ccc(C(=O)C(=O)c2ccc(N)cc2)cc1,-6%,-4%,x,-14%,-7%,-4
CCCc1cc(=O)[nH]c(Nc2ccc(O)cc2C)n1,x,x,x,x,10µM*,x
CCN(CC)CCNC(=O)CCCCn1c(=S)[nH]c2c([nH]c3ccc(OC)cc32)c1=O,6%,8%,-10%,-1%,25µM*,-16

# Screening data (PubChem BioAssay)
